According to PubChem BioAssay (NCATS):
Records with an inconclusive call do not appear. Active and inactive are the calls of the source. Unless noted, calls come from the whole dose curve; as a rule, active = well fitted curve in either direction with a large enough effect (not every such curve was filed as active); inconclusive = small, poorly fitted or top-dose-only effect, or another doubt; inactive = flat fitted curve, though single readings scatter.

Legend:
[1] = biological target: Lysosomal acid glucosylceramidase (Homo sapiens) (UniProt P04062); test: Glucocerebrosidase-p2 (AID 348; in the data active = potency below about 10 µM; note: potency is the fitted concentration of half-maximal effect); conditions: purified GBA, blue fluorogenic substrate, 40 min
Sequence of Lysosomal acid glucosylceramidase (Homo sapiens) (P04062 whole entry, looked up): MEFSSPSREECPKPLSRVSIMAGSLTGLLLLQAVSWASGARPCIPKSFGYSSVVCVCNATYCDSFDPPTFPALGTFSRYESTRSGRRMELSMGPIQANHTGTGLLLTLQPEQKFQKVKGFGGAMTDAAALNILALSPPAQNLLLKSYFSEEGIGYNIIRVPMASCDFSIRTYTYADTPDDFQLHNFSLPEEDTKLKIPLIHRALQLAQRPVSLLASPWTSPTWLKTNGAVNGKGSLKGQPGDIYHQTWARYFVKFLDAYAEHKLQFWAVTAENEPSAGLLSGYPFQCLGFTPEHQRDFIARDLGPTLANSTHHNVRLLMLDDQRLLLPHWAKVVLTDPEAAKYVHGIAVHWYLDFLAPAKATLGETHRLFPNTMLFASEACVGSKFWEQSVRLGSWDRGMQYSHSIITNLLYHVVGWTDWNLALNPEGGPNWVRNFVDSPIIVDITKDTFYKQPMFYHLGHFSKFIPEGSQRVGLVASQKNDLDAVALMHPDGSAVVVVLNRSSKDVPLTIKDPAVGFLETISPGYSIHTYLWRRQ
Outline: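 Normal human glucocerebrosidase (0.2 nM) with blue fluorogenic substrate (80 uM final) in citrate/phosphate pH 5.9 with 10mM sodium taurocholate, 0.01% tween-20; 40 min RT, NaOH/glycine stop; fluorescence Ex 365/Em 440; AC50 from a titration from 0.6 nM upwards.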

[2] = AP1 Signaling Pathway (AID 357); conditions: ME-180 AP-1-bla reporter, EGF-induced, beta-lactamase ratio, 5 h; at 7.69 µM (top of the series) unless noted; note: % is set by controls: 0 for no effect and ±100 for the full control effect
Outline: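 AP-1-bla ME-180 cells with beta-lactamase reporter under AP-1 response element, stimulated with EC50 EGF; compounds titrated, 5 hours at 37 degrees Celsius. CCF4 read at 460/530 nm ratio; positive and negative modulators judged by AC50.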

[3] = biological target: Cytochrome P450 1A2 (Homo sapiens) (UniProt P05177); test: p450-cyp1a2 (AID 410; calls by dose curve; note: potency is the fitted concentration of half-maximal effect;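 for activity change, negative = inhibition: -100% = full effect of reference inhibitor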); conditions: recombinant CYP1A2, luciferin-ME demethylation, luminescence; series mostly up to 57 µM
Sequence of Cytochrome P450 1A2 (Homo sapiens) (P05177 whole entry, looked up): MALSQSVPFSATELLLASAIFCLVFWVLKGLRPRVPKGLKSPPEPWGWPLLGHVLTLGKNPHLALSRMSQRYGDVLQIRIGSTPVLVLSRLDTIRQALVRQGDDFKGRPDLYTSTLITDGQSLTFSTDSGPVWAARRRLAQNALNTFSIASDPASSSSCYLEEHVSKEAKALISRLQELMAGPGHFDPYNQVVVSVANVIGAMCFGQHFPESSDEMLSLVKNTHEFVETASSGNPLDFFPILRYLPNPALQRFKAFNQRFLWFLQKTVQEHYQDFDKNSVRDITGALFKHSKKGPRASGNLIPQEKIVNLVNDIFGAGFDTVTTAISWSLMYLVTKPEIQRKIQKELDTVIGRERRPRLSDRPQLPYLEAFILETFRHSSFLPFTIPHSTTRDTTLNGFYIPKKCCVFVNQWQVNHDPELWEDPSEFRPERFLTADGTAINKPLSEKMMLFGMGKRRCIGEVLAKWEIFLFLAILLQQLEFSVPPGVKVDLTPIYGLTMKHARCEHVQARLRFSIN
Outline: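 Luminescent demethylation readout: Luciferin-ME (100uM, equal to Km) turned over by 20nM CYP1A2 for 60 min at room temperature after NADPH regeneration addition, following 10 min compound preincubation. Normalization used 57 uM furafylline as full inhibition.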

[4] = NFAT Signaling Pathway (AID 444); conditions: Jurkat NFAT-bla M1, carbachol, beta-lactamase ratio, 5 h; at 7.69 µM (top of the series) unless noted;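 note: carbachol stimulus at about its EC50 of 1 µM final; % is set by controls: 0 for no effect and ±100 for the full control effect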
Outline: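 Jurkat cells carrying an NFAT-driven β-lactamase reporter and co-transfected muscarinic M1 receptor were treated with compound plus carbachol (1 uM final, an EC50 level) for 5 h at 37 °C. CCF4 loading followed for 1 h at RT; 460/530 nm ratio gave %activity.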

[5] = Stat Signaling Pathway (AID 446); conditions: ME-180 (cervical carcinoma) SIE beta-lactamase reporter, IL-6 stimulated, 5 h; at 7.69 µM (top of the series) unless noted;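 note: ME-180 cervical cancer cells given 40 pM IL-6 alongside compound; SIE-controlled beta-lactamase reporter measured as 460/530 nm FRET emission ratio; % is set by controls: 0 for no effect and ±100 for the full control effect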
Outline: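 Normalization used AC90 stimulation (300 pM IL-6) and AC90 inhibition (125 nM pan-JAK inhibitor at 40 pM IL-6). The underlying signal is SIE-driven beta-lactamase in ME-180 cells after 5 h IL-6 exposure with compound.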

[6] = biological target: Glucocorticoid receptor (Homo sapiens) (UniProt P04150); test: GR-EFC Redistribution (AID 451; calls by dose curve; note: potency is the fitted concentration of half-maximal effect); conditions: CHO-K1 GR-EFC translocation, beta-gal luminescence, 2 h
Sequence of Glucocorticoid receptor (Homo sapiens) (P04150 whole entry, looked up, the tested form may be a part): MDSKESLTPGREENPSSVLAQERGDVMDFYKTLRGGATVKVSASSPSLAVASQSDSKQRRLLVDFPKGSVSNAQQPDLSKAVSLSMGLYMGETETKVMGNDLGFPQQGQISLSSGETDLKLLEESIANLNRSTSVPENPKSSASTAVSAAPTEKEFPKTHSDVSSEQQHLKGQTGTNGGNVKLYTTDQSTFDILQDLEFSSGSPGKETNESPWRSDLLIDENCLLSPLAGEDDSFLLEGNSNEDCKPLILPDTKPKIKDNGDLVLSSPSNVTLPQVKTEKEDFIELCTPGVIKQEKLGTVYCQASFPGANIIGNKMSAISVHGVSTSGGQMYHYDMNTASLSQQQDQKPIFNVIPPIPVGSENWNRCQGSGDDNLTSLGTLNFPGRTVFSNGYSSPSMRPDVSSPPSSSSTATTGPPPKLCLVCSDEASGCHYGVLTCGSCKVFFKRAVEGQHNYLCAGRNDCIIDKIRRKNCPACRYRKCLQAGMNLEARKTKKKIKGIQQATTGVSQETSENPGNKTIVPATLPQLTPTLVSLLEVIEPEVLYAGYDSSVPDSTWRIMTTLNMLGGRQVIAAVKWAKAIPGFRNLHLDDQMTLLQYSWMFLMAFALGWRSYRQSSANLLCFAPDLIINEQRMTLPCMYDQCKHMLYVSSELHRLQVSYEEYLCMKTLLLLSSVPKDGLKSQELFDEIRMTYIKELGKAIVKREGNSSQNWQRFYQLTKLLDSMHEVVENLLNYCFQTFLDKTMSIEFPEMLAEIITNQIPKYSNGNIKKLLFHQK
Outline: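 CHO-K1 cells stably expressing nuclear-localized β-gal enzyme acceptor and GR fused C-terminally to the enzyme donor fragment; ligand-driven nuclear translocation restores β-gal by complementation. Compounds titrated up to 46 uM final, 2 h at 37 °C; luminescence read.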

[7] = biological target: Mitogen-activated protein kinase 10 (Mus musculus) (UniProt Q61831); test: JNK3 AlphaScreen Assay (AID 530); conditions: JNK3 lysate, c-Jun phosphorylation; series mostly up to 57.1 µM;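 note: kinase came from lysate of stimulated human HepG2 cells; signal reports phosphorylation of biotinylated GST-cJun 1-79 at Ser73 with 10 µM ATP; % is set by controls: 0 for no effect and ±100 for the full control effect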
Outline: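 Phosphorylation of biotinylated GST-cJun(1-79) at Ser73 is measured by AlphaScreen proximity luminescence. Enzyme is JNK3 in HepG2 lysates activated with interleukin-1beta and tumor necrosis factor alpha; ATP is 10 uM final.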

[8] = biological target: 3',5'-cyclic-AMP phosphodiesterase 4B (Homo sapiens) (UniProt Q07343); test: qHTS Assay for Inhibitors of PDE-IV (AID 607; active = well fitted activation curve with a large enough effect in the main read-out, with a control signal flat, not every such curve was filed as active; note: % of control where 0% means no effect); conditions: HEK293 ACTOne CNG channel cells, membrane potential fluorescence; series mostly up to 22.9 µM
Sequence of 3',5'-cyclic-AMP phosphodiesterase 4B (Homo sapiens) (Q07343 whole entry, looked up): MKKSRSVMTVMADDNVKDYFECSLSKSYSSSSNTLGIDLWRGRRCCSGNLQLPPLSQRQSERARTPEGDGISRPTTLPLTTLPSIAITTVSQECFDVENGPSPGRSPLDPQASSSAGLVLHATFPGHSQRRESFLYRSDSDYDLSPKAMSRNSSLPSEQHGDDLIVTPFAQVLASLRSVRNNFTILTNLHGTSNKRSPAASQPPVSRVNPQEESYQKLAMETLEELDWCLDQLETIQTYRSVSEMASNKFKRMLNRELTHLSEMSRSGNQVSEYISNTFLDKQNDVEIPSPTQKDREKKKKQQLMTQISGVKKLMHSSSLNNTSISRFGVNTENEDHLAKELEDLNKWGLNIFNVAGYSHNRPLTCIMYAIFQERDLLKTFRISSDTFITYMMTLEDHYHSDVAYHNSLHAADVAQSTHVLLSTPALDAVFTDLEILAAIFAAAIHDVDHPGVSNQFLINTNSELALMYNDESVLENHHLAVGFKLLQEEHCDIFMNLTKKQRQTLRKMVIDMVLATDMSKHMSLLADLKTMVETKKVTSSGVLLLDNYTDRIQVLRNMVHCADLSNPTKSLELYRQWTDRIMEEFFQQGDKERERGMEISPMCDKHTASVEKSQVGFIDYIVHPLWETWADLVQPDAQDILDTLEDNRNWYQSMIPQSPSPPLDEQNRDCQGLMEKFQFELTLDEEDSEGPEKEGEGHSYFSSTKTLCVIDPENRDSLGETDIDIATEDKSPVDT
Outline: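 HEK293 ACTOne cells with CNG channel (1000/well), endogenous PDE4; membrane potential dye, compounds up to 22.9 uM final. Fluorescence Ex 535/Em 590; RO 20-1724 (100 uM final) as reference.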

[9] = biological target: Cytochrome P450 3A4 (Homo sapiens) (UniProt P08684); test: qHTS Assay for Activators of Cytochrome P450 3A4 (AID 885; active = well fitted curve in the direction sought with a large enough effect; an effect the other way counts as inactive or inconclusive; note: nearly all actives have a fitted effect of over 65% in size; note: potency is the fitted concentration of half-maximal effect); conditions: recombinant CYP3A4, Luciferin-PPXE luminescence, 60 min; series mostly up to 57.1 µM
Sequence of Cytochrome P450 3A4 (Homo sapiens) (P08684 whole entry, looked up): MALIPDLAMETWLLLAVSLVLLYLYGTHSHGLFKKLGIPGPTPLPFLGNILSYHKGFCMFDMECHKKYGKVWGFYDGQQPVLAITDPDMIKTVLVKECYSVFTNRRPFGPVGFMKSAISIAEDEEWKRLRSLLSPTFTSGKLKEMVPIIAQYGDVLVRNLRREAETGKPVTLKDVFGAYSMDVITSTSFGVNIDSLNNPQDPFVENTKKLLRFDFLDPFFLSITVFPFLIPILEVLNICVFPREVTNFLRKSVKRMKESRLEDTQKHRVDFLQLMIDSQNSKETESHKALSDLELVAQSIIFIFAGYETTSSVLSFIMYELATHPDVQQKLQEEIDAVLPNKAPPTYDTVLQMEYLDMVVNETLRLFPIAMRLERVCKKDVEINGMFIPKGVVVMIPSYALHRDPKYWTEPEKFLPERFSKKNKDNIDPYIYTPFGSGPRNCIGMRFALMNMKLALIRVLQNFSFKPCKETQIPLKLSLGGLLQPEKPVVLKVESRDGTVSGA
Outline: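 Human CYP3A4 dealkylates Luciferin-PPXE to luciferin, which luciferase detection converts to light. Substrate was at its KM (25uM), buffer 200mM KPO4, reaction 60 min at RT.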

[10] = Primary qHTS for small molecule stabilizers of the endoplasmic reticulum resident proteome: Secreted ER Calcium Modulated Protein (SERCaMP) assay (AID 1508630; active = well fitted curve in the direction sought with a large enough effect; an effect the other way counts as inactive or inconclusive; note: % is set by controls: 0 for no effect and ±100 for the full control effect); conditions: SH-SY5Y GLuc-SERCaMP (Gaussia luciferase released on ER calcium loss) secretion, thapsigargin, luminescence; series mostly up to 38.4 µM
Outline: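 The SH-SY5Y reporter protocol was run at 3 concentrations up to 38.3 uM (primary) or 11 concentrations (follow-up): 16 h compound, 100 nM thapsigargin for 4 h, then extracellular luciferase luminescence.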

[11] = biological target: Cytochrome P450 2D6 (Homo sapiens) (UniProt P10635); test: qHTS Assay for Inhibitors and Substrates of Cytochrome P450 2D6 (AID 891; active = well fitted curve in the direction sought with a large enough effect; an effect the other way counts as inactive or inconclusive; note: potency is the fitted concentration of half-maximal effect; nearly all actives have a fitted effect of over 60% in size); conditions: recombinant CYP2D6, luciferin-ME EGE luminescence; series mostly up to 57.1 µM
Sequence of Cytochrome P450 2D6 (Homo sapiens) (P10635 whole entry, looked up): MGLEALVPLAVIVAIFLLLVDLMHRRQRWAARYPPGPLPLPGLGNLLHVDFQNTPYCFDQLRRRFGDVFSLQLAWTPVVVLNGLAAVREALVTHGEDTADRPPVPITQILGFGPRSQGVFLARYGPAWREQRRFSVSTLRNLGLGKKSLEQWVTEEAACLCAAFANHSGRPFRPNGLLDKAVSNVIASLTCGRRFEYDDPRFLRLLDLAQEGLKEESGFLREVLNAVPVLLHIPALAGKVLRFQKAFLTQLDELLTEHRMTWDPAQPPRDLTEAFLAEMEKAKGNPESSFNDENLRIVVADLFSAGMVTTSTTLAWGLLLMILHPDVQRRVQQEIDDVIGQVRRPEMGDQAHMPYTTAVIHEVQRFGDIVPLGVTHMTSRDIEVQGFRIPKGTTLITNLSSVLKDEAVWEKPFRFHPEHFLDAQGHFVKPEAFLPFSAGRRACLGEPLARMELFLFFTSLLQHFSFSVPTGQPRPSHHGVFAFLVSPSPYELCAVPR
Outline: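 Luminescent read-out of luciferin formed by 5 nM human CYP2D6 demethylating 30 uM Luciferin-ME EGE (Km level) over 60 min at room temperature after NADPH regeneration addition. Data normalized to full inhibition by 1.43 uM quinidine.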

[12] = biological target: Cytochrome P450 2C19 (Homo sapiens) (UniProt P33261); test: qHTS Assay for Inhibitors and Substrates of Cytochrome P450 2C19 (AID 899; active = well fitted curve in the direction sought with a large enough effect; an effect the other way counts as inactive or inconclusive; note: potency is the fitted concentration of half-maximal effect; nearly all actives have a fitted effect of over 60% in size); conditions: recombinant CYP2C19, luciferin-H EGE luminescence; series mostly up to 57.1 µM
Sequence of Cytochrome P450 2C19 (Homo sapiens) (P33261 whole entry, looked up): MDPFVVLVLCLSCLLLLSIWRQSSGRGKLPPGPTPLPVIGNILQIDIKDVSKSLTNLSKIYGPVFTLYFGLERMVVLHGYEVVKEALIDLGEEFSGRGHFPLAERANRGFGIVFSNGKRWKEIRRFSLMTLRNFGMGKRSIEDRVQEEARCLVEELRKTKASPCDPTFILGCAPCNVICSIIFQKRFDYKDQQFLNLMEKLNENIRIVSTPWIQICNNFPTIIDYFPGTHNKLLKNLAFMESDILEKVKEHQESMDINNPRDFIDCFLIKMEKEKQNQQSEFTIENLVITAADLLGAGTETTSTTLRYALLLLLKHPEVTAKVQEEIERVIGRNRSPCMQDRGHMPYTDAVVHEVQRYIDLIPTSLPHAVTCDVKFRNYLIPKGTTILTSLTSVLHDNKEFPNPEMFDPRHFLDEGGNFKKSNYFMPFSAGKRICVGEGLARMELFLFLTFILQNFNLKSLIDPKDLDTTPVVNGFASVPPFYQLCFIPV
Outline: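 NADPH-dependent conversion of Luciferin-H EGE (10uM, at KM) by 5nM enzyme in 50mM KPO4, 60 min at 37C following 10 min compound preincubation. Stopped with luciferin detection buffer; luminescence read after 20 min.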

[13] = biological target: Cytochrome P450 3A4 (Homo sapiens) (UniProt P08684); test: qHTS Assay for Inhibitors and Substrates of Cytochrome P450 3A4 (AID 884; active = well fitted curve in the direction sought with a large enough effect; an effect the other way counts as inactive or inconclusive; note: nearly all actives have a fitted effect of over 50% in size; note: potency is the fitted concentration of half-maximal effect); conditions: recombinant CYP3A4, Luciferin-PPXE luminescence; series mostly up to 57.1 µM
Outline: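 Luminescent readout of luciferin produced by CYP3A4 (20 nM) dealkylation of Luciferin-PPXE, 25 uM (its KM). NADPH-driven reaction ran 60 min at RT after 10 min compound preincubation; data scaled to 57 uM ketoconazole as 100% inhibition.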

[14] = Confirmation and Secondary Assay for Modulators of Hemoglobin Beta Chain Splicing at IVS2 654 locus (AID 910; active = well fitted curve in the direction sought with a large enough effect; an effect the other way counts as inactive or inconclusive;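 note: per-well total GFP intensity by laser scanning cytometry after 2-day treatment; % of control where 0% means no effect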); conditions: HeLa EGFP-654 splicing reporter, GFP fluorescence, 48 h; series mostly up to 38.3 µM
Outline: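 HeLa cells stably carrying EGFP interrupted by mutant beta-globin IVS2-654 intron (CMV-driven) were treated with compound for 2 days at 37C; corrected splicing was scored as total peak GFP intensity per well (488 nm excitation, 500-520 nm emission).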

O=C(c1cc(C(F)(F)F)cc(C(F)(F)F)c1)N1CCC2(CC1)CN(Cc1ccncc1)C2
inactive: Potency [1] > 11.4 µM | activity change, negative = inhibition [2] -12.2% | activity change, negative = inhibition [4] -6.5% | activity, negative = inhibition [5] 5.6% | Potency [6] > 46 µM | Potency [7] | Potency [8] | Potency [9] | outcome [10]
active: Potency [3] 20 µM

CC(C)NC(=O)N1CCCC2(CCN(C(=O)c3ccco3)CC2)C1
inactive: Potency [1] > 11.4 µM | activity change, negative = inhibition [2] 4.82% | Potency [3] | activity change, negative = inhibition [4] -9.54% | activity, negative = inhibition [5] -11.2% | Potency [6] > 46 µM | Potency [7] | Potency [8] | Potency [9] | outcome [10]
active: Potency [11] 2.51 µM

COC(=O)N1CCC[C@@]2(CCN(C(=O)Nc3ccc(OC)cc3)C2)C1
inactive: Potency [1] > 11.4 µM | activity change, negative = inhibition [2] -11% | Potency [3] | activity change, negative = inhibition [4] -1.85% | activity, negative = inhibition [5] 3.7% | Potency [6] > 46 µM | Potency [7] | Potency [8] | Potency [9] | outcome [10]

O=C(Oc1ccccc1)N1CCC[C@@]2(CCN(c3ccccn3)C2)C1
inactive: Potency [1] > 11.4 µM | activity change, negative = inhibition [2] 7.28% | activity change, negative = inhibition [4] -24.6% | activity, negative = inhibition [5] 9.87% | Potency [6] > 46 µM | Potency [7] | Potency [9] | outcome [10]
active: Potency [3] 7.94 µM | Potency [12] 5.01 µM

COc1ccc(NC(=O)N2CC3(CCN(C(=O)c4ccncc4)CC3)C2)cc1
inactive: Potency [1] > 11.4 µM | activity change, negative = inhibition [2] 0.578% | Potency [3] | activity change, negative = inhibition [4] 10.9% | activity, negative = inhibition [5] 6.73% | Potency [6] > 46 µM | Potency [7] | Potency [8] | Potency [9] | outcome [10]

CC(=O)N1CCC2(CCCN(c3cccc(-c4ccccc4)c3)C2)CC1
inactive: Potency [1] > 11.4 µM | activity change, negative = inhibition [2] -12.3% | activity change, negative = inhibition [4] -0.641% | activity, negative = inhibition [5] -8.45% | Potency [6] > 46 µM | Potency [7] | Potency [8] | Potency [9] | outcome [10]
active: Potency [3] 5.01 µM

O=S(=O)(c1ccccc1)N1CCC2(CC1)CN(C(c1ccccc1)c1ccccc1)C2
active: Potency [9] 3.16 µM | Potency [11] 2.51 µM
inactive: Potency [1] > 11.4 µM | activity change, negative = inhibition [2] 15.1% | Potency [3] | activity change, negative = inhibition [4] -14.8% | activity, negative = inhibition [5] -6.71% | Potency [6] > 46 µM | Potency [7] | Potency [8] | Potency [13] | outcome [10]

O=C(c1cnccn1)N1CCC2(CC1)CCN(c1ccccn1)CC2
inactive: Potency [1] > 11.4 µM | activity change, negative = inhibition [2] -11.4% | Potency [3] | activity change, negative = inhibition [4] -4.5% | activity, negative = inhibition [5] 3.98% | Potency [6] > 46 µM | Potency [7] | Potency [8] | outcome [10]
active: Potency [9] 15.8 µM

O=C(c1ccncc1)N1CCC[C@@]2(CCN(c3ccccc3)C2)C1
inactive: Potency [1] > 11.4 µM | activity change, negative = inhibition [2] -9.5% | Potency [3] | activity change, negative = inhibition [4] -16.6% | activity, negative = inhibition [5] 3.29% | Potency [6] > 46 µM | Potency [7] | Potency [8] | Potency [9] | outcome [10]
active: Potency [13] 3.16 µM

O=C(c1cnccn1)N1CCC[C@@]2(CCN(Cc3ccncc3)C2)C1
inactive: Potency [1] > 11.4 µM | activity change, negative = inhibition [2] -3.77% | activity change, negative = inhibition [4] 7.13% | activity, negative = inhibition [5] -5.95% | Potency [6] > 46 µM | Potency [7] | Potency [8] | Potency [9] | outcome [10]
active: Potency [3] 15.8 µM

O=C(c1ccco1)N1CCC2(CCCN(c3ccccc3)C2)CC1
inactive: Potency [1] > 11.4 µM | activity change, negative = inhibition [2] -6.34% | Potency [3] | activity change, negative = inhibition [4] -15.1% | activity, negative = inhibition [5] -2.43% | Potency [6] > 46 µM | Potency [7] | Potency [8] | Potency [9] | outcome [10]

Cc1cccc(CNc2nc(-c3ccccc3CN(C)C)nc3ccccc23)c1
active: Potency [3] 3.16 µM
inactive: Potency [1] > 11.4 µM | activity change, negative = inhibition [2] 20.6% | activity change, negative = inhibition [4] -22.2% | activity, negative = inhibition [5] -0.581% | Potency [6] > 46 µM | Potency [7] | Potency [9] | Potency [14] | outcome [10]

Cn1cccc1C(=O)N1CCC2(CC1)CCN(c1cccc(-c3ccccc3)c1)CC2
inactive: Potency [1] > 11.4 µM | activity change, negative = inhibition [2] -12.9% | activity change, negative = inhibition [4] 16.5% | activity, negative = inhibition [5] -8.63% | Potency [6] > 46 µM | Potency [8] | outcome [10]
active: Potency [3] 20 µM

c1csc(CNc2nc(-c3ccoc3)nc3ccccc23)c1
active: Potency [3] 0.316 µM | Potency [13] 7.94 µM | Potency [11] 3.98 µM
inactive: Potency [1] > 11.4 µM | activity change, negative = inhibition [2] -9.82% | activity change, negative = inhibition [4] -8.44% | activity, negative = inhibition [5] -7.57% | Potency [6] > 46 µM | Potency [7] | Potency [9] | outcome [10]

CS(=O)(=O)N1CCC[C@@]2(CCN(C(=O)Nc3cccc(C#N)c3)C2)C1
inactive: Potency [1] > 11.4 µM | activity change, negative = inhibition [2] -2.32% | Potency [3] | activity change, negative = inhibition [4] 9.12% | activity, negative = inhibition [5] 1.86% | Potency [6] > 46 µM | Potency [7] | Potency [8] | Potency [9] | outcome [10]
